From PubChem BioAssay (NCI)
The panel holds about 83,000 compounds, 20% with a hit somewhere; the sample as a whole holds those more often.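 In brief: 96-well plates, 48 h treatment, single concentration, percent growth endpoint.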 Active and inactive are the calls of the source. How the source made its calls: active means growth percent below 10; inactive means the rest.

Experiments:
Test in all cases: NCI-60 one-dose screen, 48 h (100 = growth as untreated, 0 = no growth, -100 = all killed)
OVCAR-5 ovarian = test system: OVCAR-5 ovarian
OVCAR-4 ovarian = test system: OVCAR-4 ovarian
SK-OV-3 ovarian = test system: SK-OV-3 ovarian
IGROV1 ovarian = test system: IGROV1 ovarian
HS 578T breast = test system: HS 578T breast
NCI/ADR-RES ovarian = test system: NCI/ADR-RES ovarian
T-47D breast = test system: T-47D breast
BT-549 breast = test system: BT-549 breast
MDA-MB-435 melanoma = test system: MDA-MB-435 melanoma
SW-620 colon = test system: SW-620 colon
MCF7 breast = test system: MCF7 breast
HCT-116 colon = test system: HCT-116 colon
HCC-2998 colon = test system: HCC-2998 colon
KM12 colon = test system: KM12 colon
OVCAR-8 ovarian = test system: OVCAR-8 ovarian

Measured: growth

CCC1(O)CC(OC2CC(N(C)C)C(OC3CC4OC5CC(=O)C(C)OC5OC4C(C)O3)C(C)O2)c2c(cc3c(c2O)C(=O)c2c(O)ccc(O)c2C3=O)C1C(=O)OC (stereo not given)
inactive: SK-OV-3 ovarian; 10 µM unless noted 16.1%
active: OVCAR-5 ovarian; 10 µM unless noted -16.1% | OVCAR-4 ovarian; 10 µM unless noted -53.9% | IGROV1 ovarian; 10 µM unless noted -78.1% | HS 578T breast; 10 µM unless noted -37% | NCI/ADR-RES ovarian; 10 µM unless noted -20% | T-47D breast; 10 µM unless noted -2.73% | BT-549 breast; 10 µM unless noted -76.3% | MDA-MB-435 melanoma; 10 µM unless noted -94.1% | SW-620 colon; 10 µM unless noted -11.4% | MCF7 breast; 10 µM 2.21% | HCT-116 colon; 10 µM unless noted -2.93% | HCC-2998 colon; 10 µM unless noted -89.9% | KM12 colon; 10 µM unless noted -55.3%

CC1=C2C(=O)[C@H]3[C@@H](CC=C4C[C@@H](O)CC[C@@]43C)[C@@H]2CC[C@]12O[C@@H]1C[C@H](C)CN[C@H]1[C@H]2C
inactive: OVCAR-8 ovarian; 10 µM 89.3% | OVCAR-5 ovarian; 10 µM unless noted 94% | OVCAR-4 ovarian; 10 µM unless noted 96.3% | SK-OV-3 ovarian; 10 µM unless noted 101% | IGROV1 ovarian; 10 µM unless noted 26.1% | HS 578T breast; 10 µM unless noted 118% | NCI/ADR-RES ovarian; 10 µM unless noted 101% | T-47D breast; 10 µM unless noted 107% | MDA-MB-435 melanoma; 10 µM unless noted 98.2% | SW-620 colon; 10 µM unless noted 99.2% | MCF7 breast; 10 µM 91.6% | HCT-116 colon; 10 µM unless noted 45.5% | HCC-2998 colon; 10 µM unless noted 141% | KM12 colon; 10 µM unless noted 112%

CCC(=O)OC1CCn2c1nc1c2C(=O)C(C)=C(N2CC2)C1=O (stereo not given)
inactive: OVCAR-5 ovarian; 10 µM unless noted 13.5% | OVCAR-4 ovarian; 10 µM unless noted 13.2% | T-47D breast; 10 µM unless noted 70.2%
active: OVCAR-8 ovarian; 10 µM 3.32% | SK-OV-3 ovarian; 10 µM unless noted -53.8% | IGROV1 ovarian; 10 µM unless noted -6.18% | HS 578T breast; 10 µM unless noted -5.47% | NCI/ADR-RES ovarian; 10 µM unless noted 1.27% | BT-549 breast; 10 µM unless noted -79.1% | MDA-MB-435 melanoma; 10 µM unless noted -83.6% | SW-620 colon; 10 µM unless noted 3.77% | MCF7 breast; 10 µM -15.6% | HCT-116 colon; 10 µM unless noted 1.09% | HCC-2998 colon; 10 µM unless noted -52.9% | KM12 colon; 10 µM unless noted -35.1%

S=C(SSC(=S)N1CCCCC1)N1CCCCC1
inactive: OVCAR-8 ovarian; 10 µM 92.4% | OVCAR-5 ovarian; 10 µM 114% | OVCAR-4 ovarian; 10 µM 85.2% | SK-OV-3 ovarian; 10 µM 110% | SK-OV-3 ovarian; 100 µM 45.7% | IGROV1 ovarian; 10 µM 99.5% | IGROV1 ovarian; 100 µM 50.2% | HS 578T breast; 10 µM 111% | HS 578T breast; 100 µM 59.7% | NCI/ADR-RES ovarian; 10 µM 97.7% | T-47D breast; 10 µM 100% | BT-549 breast; 10 µM 92% | MDA-MB-435 melanoma; 10 µM 99.3% | SW-620 colon; 10 µM 95.3% | MCF7 breast; 10 µM 80.1% | HCT-116 colon; 10 µM 85.3% | HCC-2998 colon; 10 µM 109% | HCC-2998 colon; 100 µM 22.3% | KM12 colon; 10 µM 102%
active: OVCAR-8 ovarian; 100 µM -43.4% | OVCAR-5 ovarian; 100 µM -85.8% | OVCAR-4 ovarian; 100 µM -51.1% | NCI/ADR-RES ovarian; 100 µM 2.3% | T-47D breast; 100 µM -28.4% | BT-549 breast; 100 µM -1.94% | MDA-MB-435 melanoma; 100 µM -30.9% | SW-620 colon; 100 µM -55.7% | MCF7 breast; 100 µM -46.8% | HCT-116 colon; 100 µM -76.4% | KM12 colon; 100 µM -18.5%

CCOC(=O)C(NC(=O)C(Cc1ccc(N(CCCl)CCCl)cc1)NC(C)=O)C(C)C (stereo not given)
inactive: OVCAR-8 ovarian; 10 µM 83.1% | OVCAR-5 ovarian; 10 µM unless noted 105% | OVCAR-4 ovarian; 10 µM unless noted 96.4% | SK-OV-3 ovarian; 10 µM unless noted 82.5% | IGROV1 ovarian; 10 µM unless noted 79.3% | HS 578T breast; 10 µM unless noted 101% | NCI/ADR-RES ovarian; 10 µM unless noted 88% | T-47D breast; 10 µM unless noted 74.5% | BT-549 breast; 10 µM unless noted 87% | MDA-MB-435 melanoma; 10 µM unless noted 101% | SW-620 colon; 10 µM unless noted 69.4% | MCF7 breast; 10 µM 61.9% | HCT-116 colon; 10 µM unless noted 77.2% | HCC-2998 colon; 10 µM unless noted 73.2% | KM12 colon; 10 µM unless noted 94.8%

CN1CCN(c2ccc([N+](=O)[O-])c3no[n+]([O-])c23)CC1
active: OVCAR-8 ovarian; 10 µM -92.7% | OVCAR-5 ovarian; 10 µM unless noted -15.2% | OVCAR-4 ovarian; 10 µM unless noted -91.8% | SK-OV-3 ovarian; 10 µM unless noted -97.9% | IGROV1 ovarian; 10 µM unless noted -71.5% | HS 578T breast; 10 µM unless noted -12% | NCI/ADR-RES ovarian; 10 µM unless noted -33.1% | T-47D breast; 10 µM unless noted -56.5% | BT-549 breast; 10 µM unless noted -64.6% | MDA-MB-435 melanoma; 10 µM unless noted -82.2% | SW-620 colon; 10 µM unless noted -70.9% | MCF7 breast; 10 µM -49.3% | HCT-116 colon; 10 µM unless noted -66.5% | KM12 colon; 10 µM unless noted -82.8%

CC[C@](O)(C(=O)O)c1cc2n(c(=O)c1CO)Cc1cc3ccccc3nc1-2
inactive: SK-OV-3 ovarian; 10 µM unless noted 12.4% | HS 578T breast; 10 µM unless noted 29.4%
active: OVCAR-5 ovarian; 10 µM unless noted 9.24% | OVCAR-4 ovarian; 10 µM unless noted -19.4% | IGROV1 ovarian; 10 µM unless noted -48.1% | NCI/ADR-RES ovarian; 10 µM unless noted 2.02% | T-47D breast; 10 µM unless noted -6.44% | BT-549 breast; 10 µM unless noted -34.5% | MDA-MB-435 melanoma; 10 µM unless noted -81% | SW-620 colon; 10 µM unless noted -30% | MCF7 breast; 10 µM 1.99% | HCT-116 colon; 10 µM unless noted -26.6% | HCC-2998 colon; 10 µM unless noted -61.6% | KM12 colon; 10 µM unless noted -29.9%

CC[C@@]1(O)C[C@H](OC2CC(N(C)C)C(OC3CC(O)C(OC4CCC(=O)C(C)O4)C(C)O3)C(C)O2)c2c(cc3c(c2O)C(=O)c2c(O)ccc(O)c2C3=O)[C@H]1C(=O)OC (stereo not given in full)
active: OVCAR-5 ovarian; 10 µM unless noted 1.64% | OVCAR-4 ovarian; 10 µM unless noted -36.5% | IGROV1 ovarian; 10 µM unless noted -49.2% | HS 578T breast; 10 µM unless noted 9.34% | BT-549 breast; 10 µM unless noted -4.5% | MDA-MB-435 melanoma; 10 µM unless noted -2.5% | SW-620 colon; 10 µM unless noted -1.19% | MCF7 breast; 10 µM 0.371% | HCT-116 colon; 10 µM unless noted -58.7% | HCC-2998 colon; 10 µM unless noted -77.5% | KM12 colon; 10 µM unless noted -14.9%
inactive: SK-OV-3 ovarian; 10 µM unless noted 33.1% | NCI/ADR-RES ovarian; 10 µM unless noted 11% | T-47D breast; 10 µM unless noted 18%
